Columns and labels:
Test in all cases: log2 ratio of Biotin-Ahx-Ub-VS probe labelling (fragment/DMSO); higher = less target engagement (more negative = stronger competition), active = hit call of the paper (q ≤ 0.05, log2 ratio ≤ -1)
Settings in all cases: compound concentration: 200 uM; treatment time: 3 h
OTUD6B = molecular target: T1, OTUD6B (UniProt Q8N6M0)
T1 sequence (whole entry): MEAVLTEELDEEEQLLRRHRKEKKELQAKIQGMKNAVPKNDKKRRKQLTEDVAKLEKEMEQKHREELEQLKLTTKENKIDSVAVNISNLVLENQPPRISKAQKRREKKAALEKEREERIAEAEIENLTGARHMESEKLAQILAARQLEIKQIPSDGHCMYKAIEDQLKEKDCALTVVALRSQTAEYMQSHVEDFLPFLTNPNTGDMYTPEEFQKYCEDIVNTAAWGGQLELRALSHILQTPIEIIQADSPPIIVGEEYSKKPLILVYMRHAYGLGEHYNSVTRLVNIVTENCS
How it was run: (§1)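 In triplicate, 495 µg of HEK293T lysate per sample was incubated with fragment at 200 µM or vehicle for 3 h. Biotin-Ahx-Ub-VS was then added to 0.5 µM final for 1 h, and labelled DUBs were captured with NeutrAvidin, digested with LysC and trypsin, and measured by diaPASEF LC-MS/MS. Data are average log2 fragment/vehicle ratios by unpaired t-test from global-median-normalised Spectronaut label-free quantities, restricted to proteins with ≥2 unique peptides.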

OTUD7B = molecular target: T2, OTUD7B (UniProt Q6GQQ9)
T2 sequence (whole entry): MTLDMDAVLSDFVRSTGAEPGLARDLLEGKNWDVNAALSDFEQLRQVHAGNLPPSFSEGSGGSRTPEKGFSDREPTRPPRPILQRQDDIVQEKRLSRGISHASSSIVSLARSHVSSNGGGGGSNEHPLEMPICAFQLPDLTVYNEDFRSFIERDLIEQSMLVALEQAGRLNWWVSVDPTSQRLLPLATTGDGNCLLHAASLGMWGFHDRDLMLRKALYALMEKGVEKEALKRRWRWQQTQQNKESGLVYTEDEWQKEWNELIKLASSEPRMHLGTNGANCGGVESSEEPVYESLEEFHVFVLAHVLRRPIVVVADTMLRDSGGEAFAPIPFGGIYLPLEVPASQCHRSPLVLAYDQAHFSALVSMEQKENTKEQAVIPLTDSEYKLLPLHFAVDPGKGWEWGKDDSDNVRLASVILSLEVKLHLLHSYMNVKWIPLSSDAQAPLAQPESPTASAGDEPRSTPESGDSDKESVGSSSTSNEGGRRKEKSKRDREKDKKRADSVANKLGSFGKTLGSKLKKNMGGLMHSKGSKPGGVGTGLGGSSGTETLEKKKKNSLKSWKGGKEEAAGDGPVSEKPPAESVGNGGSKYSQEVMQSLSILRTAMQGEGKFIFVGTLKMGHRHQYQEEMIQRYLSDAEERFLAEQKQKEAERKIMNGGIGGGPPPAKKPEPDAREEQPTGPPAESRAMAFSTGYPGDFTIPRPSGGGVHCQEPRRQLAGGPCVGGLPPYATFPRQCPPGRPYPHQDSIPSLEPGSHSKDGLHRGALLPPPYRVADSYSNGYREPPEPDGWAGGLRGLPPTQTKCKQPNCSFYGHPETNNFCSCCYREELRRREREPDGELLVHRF
How it was run: as §1

PRPF8 = PRPF8 (UniProt Q6P2Q9)
How it was run: as §1

PSMD7 = molecular target: T3, PSMD7 (UniProt P51665)
T3 sequence (whole entry): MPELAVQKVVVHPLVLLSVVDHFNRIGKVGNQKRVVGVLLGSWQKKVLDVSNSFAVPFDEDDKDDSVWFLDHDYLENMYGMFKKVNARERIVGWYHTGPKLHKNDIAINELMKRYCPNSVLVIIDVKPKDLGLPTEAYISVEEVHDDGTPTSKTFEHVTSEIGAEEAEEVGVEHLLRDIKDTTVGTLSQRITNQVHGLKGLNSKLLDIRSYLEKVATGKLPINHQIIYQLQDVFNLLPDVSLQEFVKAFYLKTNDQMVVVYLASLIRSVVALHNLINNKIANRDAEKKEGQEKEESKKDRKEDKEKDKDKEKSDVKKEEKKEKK
How it was run: as §1

UCHL1 = UCHL1 (UniProt P09936)
How it was run: as §1

UCHL3 = molecular target: T4, UCHL3 (UniProt P15374)
T4 sequence (whole entry): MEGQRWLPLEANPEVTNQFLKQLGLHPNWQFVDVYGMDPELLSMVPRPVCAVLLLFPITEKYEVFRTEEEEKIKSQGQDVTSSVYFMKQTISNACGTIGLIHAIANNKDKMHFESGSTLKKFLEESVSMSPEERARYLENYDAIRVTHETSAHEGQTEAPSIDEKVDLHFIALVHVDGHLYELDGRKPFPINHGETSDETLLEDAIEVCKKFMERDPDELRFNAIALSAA
How it was run: as §1

UCHL5 = molecular target: T5, UCHL5 (UniProt Q9Y5K5)
T5 sequence (whole entry): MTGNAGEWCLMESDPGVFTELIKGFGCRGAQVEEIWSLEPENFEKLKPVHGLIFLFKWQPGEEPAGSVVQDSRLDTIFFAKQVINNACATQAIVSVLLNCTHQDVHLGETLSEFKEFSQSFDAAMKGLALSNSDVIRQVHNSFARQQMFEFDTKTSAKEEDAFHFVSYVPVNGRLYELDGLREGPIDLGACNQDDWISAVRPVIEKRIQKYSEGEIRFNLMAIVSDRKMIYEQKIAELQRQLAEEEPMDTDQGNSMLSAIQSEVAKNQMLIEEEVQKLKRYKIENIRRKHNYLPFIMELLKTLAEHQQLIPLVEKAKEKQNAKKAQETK
How it was run: as §1

USP10 = USP10 (UniProt Q14694)
How it was run: as §1

USP15 = molecular target: T6, USP15 (UniProt Q9Y4E8)
T6 sequence (whole entry): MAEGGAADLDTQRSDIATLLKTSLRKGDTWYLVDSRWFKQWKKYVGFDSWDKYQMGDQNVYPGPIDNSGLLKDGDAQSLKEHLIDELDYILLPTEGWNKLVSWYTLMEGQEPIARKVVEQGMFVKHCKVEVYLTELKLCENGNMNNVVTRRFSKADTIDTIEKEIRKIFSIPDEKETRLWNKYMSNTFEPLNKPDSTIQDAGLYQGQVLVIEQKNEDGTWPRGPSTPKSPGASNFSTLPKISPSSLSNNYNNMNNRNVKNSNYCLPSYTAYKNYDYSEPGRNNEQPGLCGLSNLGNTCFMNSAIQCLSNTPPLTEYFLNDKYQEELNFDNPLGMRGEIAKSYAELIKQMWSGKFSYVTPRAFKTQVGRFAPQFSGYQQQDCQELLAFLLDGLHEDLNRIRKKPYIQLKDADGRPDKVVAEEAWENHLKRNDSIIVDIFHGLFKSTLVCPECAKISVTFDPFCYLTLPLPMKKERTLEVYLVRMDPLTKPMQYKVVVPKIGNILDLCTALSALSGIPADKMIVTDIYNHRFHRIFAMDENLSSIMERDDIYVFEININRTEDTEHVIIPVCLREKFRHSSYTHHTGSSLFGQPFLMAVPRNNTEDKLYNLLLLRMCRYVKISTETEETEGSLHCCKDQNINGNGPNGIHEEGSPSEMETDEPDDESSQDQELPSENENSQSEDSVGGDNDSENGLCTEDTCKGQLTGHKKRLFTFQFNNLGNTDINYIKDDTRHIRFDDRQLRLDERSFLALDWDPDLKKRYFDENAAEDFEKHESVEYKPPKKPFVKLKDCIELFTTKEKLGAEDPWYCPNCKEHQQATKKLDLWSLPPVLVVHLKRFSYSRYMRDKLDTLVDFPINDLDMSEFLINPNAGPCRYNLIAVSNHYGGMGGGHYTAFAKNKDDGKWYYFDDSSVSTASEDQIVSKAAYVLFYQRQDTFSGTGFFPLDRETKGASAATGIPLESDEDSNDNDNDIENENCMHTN
How it was run: as §1

USP16 = USP16 (UniProt Q9Y5T5)
How it was run: as §1

Measured: log2 ratio of Biotin-Ahx-Ub-VS probe labelling

Sequence of USP10 (Q14694 whole entry): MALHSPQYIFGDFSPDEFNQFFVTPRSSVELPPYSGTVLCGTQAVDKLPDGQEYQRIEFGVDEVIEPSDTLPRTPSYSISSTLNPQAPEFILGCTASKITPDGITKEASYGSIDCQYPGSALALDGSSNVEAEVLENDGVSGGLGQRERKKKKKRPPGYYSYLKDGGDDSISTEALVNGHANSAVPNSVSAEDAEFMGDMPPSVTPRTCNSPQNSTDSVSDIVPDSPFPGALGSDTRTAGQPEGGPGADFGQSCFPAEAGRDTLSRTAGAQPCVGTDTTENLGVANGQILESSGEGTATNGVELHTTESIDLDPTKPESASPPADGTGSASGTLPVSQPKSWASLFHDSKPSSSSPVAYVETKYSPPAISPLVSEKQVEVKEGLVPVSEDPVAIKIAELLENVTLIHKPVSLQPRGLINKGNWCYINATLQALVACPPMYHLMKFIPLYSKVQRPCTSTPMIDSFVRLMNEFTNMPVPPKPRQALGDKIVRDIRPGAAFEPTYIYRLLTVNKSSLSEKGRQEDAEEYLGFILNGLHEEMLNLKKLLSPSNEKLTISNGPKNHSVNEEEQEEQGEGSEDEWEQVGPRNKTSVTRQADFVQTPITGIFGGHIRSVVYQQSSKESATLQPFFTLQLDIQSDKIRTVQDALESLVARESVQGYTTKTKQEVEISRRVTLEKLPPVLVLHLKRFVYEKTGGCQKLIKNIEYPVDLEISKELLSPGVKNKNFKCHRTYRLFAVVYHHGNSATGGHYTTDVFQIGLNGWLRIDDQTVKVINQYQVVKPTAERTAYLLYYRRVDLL
Sequence of UCHL1 (P09936 whole entry, looked up): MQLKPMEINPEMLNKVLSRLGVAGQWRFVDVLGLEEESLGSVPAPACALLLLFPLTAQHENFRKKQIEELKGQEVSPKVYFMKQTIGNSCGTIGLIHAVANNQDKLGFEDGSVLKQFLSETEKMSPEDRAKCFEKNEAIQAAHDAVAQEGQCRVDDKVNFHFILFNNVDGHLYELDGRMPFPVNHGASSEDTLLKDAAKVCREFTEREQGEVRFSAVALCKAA
Sequence of USP16 (Q9Y5T5 whole entry, looked up): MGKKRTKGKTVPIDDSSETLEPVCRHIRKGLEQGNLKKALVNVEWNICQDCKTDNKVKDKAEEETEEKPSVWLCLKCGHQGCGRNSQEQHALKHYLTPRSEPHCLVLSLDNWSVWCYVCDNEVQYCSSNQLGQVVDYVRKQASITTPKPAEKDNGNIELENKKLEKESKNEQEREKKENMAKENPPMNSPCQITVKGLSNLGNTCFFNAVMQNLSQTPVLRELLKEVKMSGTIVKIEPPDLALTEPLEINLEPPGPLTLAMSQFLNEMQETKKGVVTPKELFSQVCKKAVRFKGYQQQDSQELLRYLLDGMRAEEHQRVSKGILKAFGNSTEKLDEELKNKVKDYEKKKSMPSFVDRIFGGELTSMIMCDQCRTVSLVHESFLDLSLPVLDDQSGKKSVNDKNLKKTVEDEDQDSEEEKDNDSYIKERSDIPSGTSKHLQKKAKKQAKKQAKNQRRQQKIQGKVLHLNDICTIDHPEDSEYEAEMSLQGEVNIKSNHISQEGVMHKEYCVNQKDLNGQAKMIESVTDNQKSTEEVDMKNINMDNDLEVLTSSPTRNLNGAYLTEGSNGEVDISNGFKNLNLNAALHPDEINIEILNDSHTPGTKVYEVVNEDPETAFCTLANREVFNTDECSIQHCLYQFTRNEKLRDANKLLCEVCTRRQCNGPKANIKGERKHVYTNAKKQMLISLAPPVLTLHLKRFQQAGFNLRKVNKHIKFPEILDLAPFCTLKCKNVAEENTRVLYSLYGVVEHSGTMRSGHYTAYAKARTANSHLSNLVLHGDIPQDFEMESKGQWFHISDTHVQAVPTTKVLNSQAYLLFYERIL

O=C(CCl)N1CCOC(CCc2ccccc2)C1 (stereo not given)
active: UCHL1 -1.46
inactive: OTUD6B -0.215 | OTUD7B -0.71 | PRPF8 -0.0352 | PSMD7 -0.432 | UCHL3 -0.025 | UCHL5 -0.22 | USP10 -0.258 | USP15 -0.374 | USP16 -0.411
